Measurements as given in PubChem BioAssay AID588343 (Broad Institute, 2011).
Out of some 1,200 compounds screened, about 650 (54%) were called active. About 5% were inconclusive and are not listed.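 How the source made its calls: active means signal-lowering curve whose fitted half-maximal concentration is at or below ten times the top valid dose tested; inconclusive means flat curve with 30 to 70% inhibition, or poor fit; inactive means signal increase, flat within 30%, or potency beyond limit.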 So high a share suggests a set chosen from earlier hits. A selection follows. Potency and affinity values are given separately.

Test: EBV LMP1 TES2 canonical NF-kB signalling blockers – cell-based, HEK293, luciferase, cherry-pick, dose response (AID 588343)
Details: HEK293 LMP1 TES2 NF-kB luciferase reporter, 16 h; series mostly up to 35 µM

outcome, inactive:
Cc1cc(N)nc(=O)n1C1CC(O)C(CO)O1 (stereo not drawn)
O=C1CN(C(=O)c2ccc(F)c(S(=O)(=O)N3CCOCC3)c2)c2ccccc2N1
COc1ccc(C(=O)OCC(=O)c2c[nH]c3ccccc23)cc1OC
O=C(O)c1cc(=O)c2c(OCC(O)COc3cccc4oc(C(=O)O)cc(=O)c34)cccc2o1
Cc1ccc(NS(=O)(=O)c2ccc(NC(=O)C(C)Sc3ccc(Cl)cc3)cc2)c(C)c1 (stereo not drawn)
COc1ccc(CNC(=O)COC(=O)[C@@H]2CCCN2C(=O)c2cccs2)cc1
O=[N+]([O-])c1ccc(Cl)c(S(=O)(=O)NCC2CCCO2)c1 (stereo not drawn)
CSc1ccc2c(c1)C(N1CCN(C)CC1)Cc1ccccc1S2 (stereo not drawn)
O=C(c1ccc(C#CC2(O)CCCCC2)cc1)N1CCN(C(c2ccccc2)c2ccccc2)CC1
COCCNC(=O)NC12CC3(C)CC(C)(CC(C)(C3)C1)C2
COc1cc(CC(=O)N(c2ccccc2)c2nc(C)cs2)cc(OC)c1OC
Clc1ccc(-c2ccnc(Oc3ccc4ccccc4c3)n2)cc1
Cc1ccc(-c2cc(N)n3nc(-c4ccc(C)cc4)cc3n2)cc1
COC(=O)c1ccccc1NC(=O)CC(=O)Nc1ccccc1C(=O)OC
Cc1nc(SCC(=O)c2cccc([N+](=O)[O-])c2)n[nH]1
C[C@H](CO)N1C[C@H](C)[C@@H](CN(C)C(=O)NC2CCCCC2)Oc2c(NS(=O)(=O)c3cn(C)cn3)cccc2C1=O
NC1=NC(=O)NC1(c1ccccc1)c1ccccc1
C[C@H](NC(=O)N1CCn2c1nc1ccccc12)C(=O)NCC1CCCO1 (stereo partly drawn)
COc1cc2nc(N3CCN(C(=O)C4CCCO4)CC3)nc(N)c2cc1OC (stereo not drawn)
CCOC(=O)OC(C)OC(=O)[C@@H]1N2C(=O)[C@@H](NC(=O)[C@H](N)c3ccccc3)[C@H]2SC1(C)C (stereo partly drawn)
CSc1oc(-c2ccc(F)cc2)nc1S(=O)(=O)c1ccc(F)cc1
CC(NC(=O)CCOc1ccccc1)c1ccccc1 (stereo not drawn)
O=C(O)c1cn2c3c(ccc(Cl)c3c1=O)OCC2
Oc1cccc(/C=N/NC(=S)NCCN2CCOCC2)c1O
CN(C)CCC(c1ccccc1)c1ccccn1 (stereo not drawn)
COC(=O)CN(c1ccccc1F)S(=O)(=O)c1ccc(C)cc1
CC(=O)O[C@H]1CC[C@@]2(C)C(=CC[C@H]3[C@@H]4CC[C@H](C(C)=O)[C@@]4(C)CC[C@@H]32)C1
CN(C)/C=C/C(=O)c1ccc2noc(-c3ccccc3)c2c1
CCON1C(=O)C2(CCCCC2)C(=O)C12C=CCCC2 (stereo not drawn)
CCN(CC)c1ccc(NC(=O)c2cccc(F)c2)c(C)c1
CCOC(=O)CCSc1nc(N2CCOCC2)c2c(c1C#N)CC(C)(C)OC2
CSc1nc(C)nc2c1c(=O)n(C)c(=O)n2C
COCCn1c(SCc2ccc(C(=O)OC)o2)nnc1-c1c[nH]c2ccccc12
CCOc1ccc(NC(=O)CCc2nnc3ccc(N4CCC5(CC4)OCCO5)nn23)cc1
COc1ccc(C2CC(C(F)(F)F)n3ncc(C(=O)NCc4cccnc4)c3N2)cc1OC (stereo not drawn)
CCCCCC(=O)NC(=S)Nc1ccc(Br)cc1C
CC(CNC1CCCCC1)OC(=O)c1ccccc1 (stereo not drawn)
CCC(=O)NC(=S)Nc1ccccc1C(F)(F)F
CCN(C(=O)c1cccc(NC(=O)c2ccccc2)c1)C1CCCCC1
COc1ccc(C(=O)N(CN2CCCC2=O)c2cc(C)on2)cc1OC
O=C1OCC2=C1C(c1ccc3c(c1)OCO3)c1cc3c(cc1O2)OCO3 (stereo not drawn)
CNC1(C)[C@H]2CC[C@H](C2)C1(C)C (stereo partly drawn)
Cc1ccc(NC(=O)/C=N/OCC(=O)NCc2ccccc2Cl)cc1
COCC(=O)N(C)c1nnc(-c2ccccn2)s1
Cc1cc(C)cc(C(=O)NCCC(=O)NCc2cc(=O)n(C)c(=O)n2C)c1
CCOCCCNC(=O)CN1C(=O)/C(=C\c2ccc(C)cc2)Sc2ccccc21
Cc1ccc(S(=O)(=O)N2CCC[C@H]2C(=O)Nc2ccccc2C)cc1
CCN(C(=O)c1cc(OC)c(OC)c(OC)c1)C1CCCCC1
C[C@]12CC[C@@H]3c4ccc(OS(=O)(=O)O)cc4CC[C@H]3[C@@H]1CCC2=O
O=c1c([N+](=O)[O-])cn(Cc2ccccc2)c(=O)n1Cc1ccccc1
C[C@@]12C(=O)N(Cc3ccccc3)CC(=O)N1[C@H](/C=C/c1ccccc1)[C@@H]1C(=O)N(c3ccccc3)C(=O)[C@@H]12
O=c1cc(-c2ccccc2)[nH]c2ccc(F)cc12
O=C(C1CC1)N1N=C(c2ccc(Br)cc2)CC1(O)C(F)(F)F (stereo not drawn)
COc1cc(OC)cc(-c2c(C#Cc3ccsc3)c3cc(-c4cc(OC)c(OC)c(OC)c4)ccc3n2C)c1
CCCc1nc(SCC(=O)NCc2ccco2)c2c(=O)n(C)c(=O)n(C)c2n1
Cc1cccn2c(=O)c(C=NCCO)c(NCc3ccco3)nc12
Cc1cccc(Nc2nc(Cl)ncc2F)c1C
COc1ccccc1C=NN=Cc1ccccc1O
COC(CNC(=O)c1ccc(N2CCC3(CC2)OCCO3)c([N+](=O)[O-])c1)OC
CC(=O)Nc1ccc(NC(=O)C(c2ccccc2)c2ccccc2)cc1
CCOC(=O)[C@H]1[C@H]2COc3ccc(OC)cc3[C@@H]2N2C(=O)CN(C)C(=O)[C@@]12C
COc1ccc(C2=NN(C(=O)CSC3=NN4CCCC(=O)N=C4S3)C(c3cccc(OC)c3OC)C2)cc1 (stereo not drawn)
CCOC(=O)Nc1ccc2c(c1)N(C(=O)CN(C)C)c1ccccc1CC2
Cn1c(=O)c2c(ncn2CC(=O)Nc2cc(S(=O)(=O)N3CCCCC3)ccc2O)n(C)c1=O
CCCN1C(=O)C2(SC(NC(C)=O)=NN2C(C)=O)c2cc(C)cc(C)c21 (stereo not drawn)
CCC(C)[C@H](NC(=O)NCc1cccnc1)C(=O)OC (stereo partly drawn)
C=CCN1CCc2cc(O)c(O)cc2C(c2ccccc2)C1 (stereo not drawn)
Cc1ccc(C)c(S(=O)(=O)N2CCN(C(=O)c3ccc(C)s3)CC2)c1
COc1ccccc1-c1ccccc1C1=CC(=O)CC(C)(C)C1=O
CCOC(=O)N1CCN(C(=O)C2CCC(=O)N(Cc3ccccc3OC)C2)CC1 (stereo not drawn)
COc1ccc(C(=O)NCCN2CCOCC2)cc1[N+](=O)[O-]
CNC(=O)c1[nH]cnc1C(=O)N[C@@H](CCCCNC(=O)OC(C)(C)C)C(=O)OC(C)(C)C
Cc1cccc(C)c1Nc1nc2ccccc2o1
OCc1cc(C(O)CNCCCCCCOCCCCc2ccccc2)ccc1O (stereo not drawn)
COc1ccccc1NC(=O)c1c(Nc2ccccc2C)sc(C(=O)Nc2cccc(Cl)c2)c1N
O=C(OCc1nc2ccccc2s1)[C@@H]1CCCN1S(=O)(=O)c1ccccc1F
C[C@@H](OC(=O)c1[nH]cnc1C(=O)N1CCc2ccccc2C1)c1ccccc1
O=C(Nc1ccc(Cl)cc1)c1ccco1
CSCCC(NC(=O)c1ccco1)C(=O)OCC(=O)Nc1ncc(Cl)c(C)c1Cl (stereo not drawn)
C[C@H]1C[C@H]2[C@@H]3CCC4=CC(=O)C=C[C@]4(C)[C@@]3(F)[C@@H](O)C[C@]2(C)[C@@]1(O)C(=O)CO
CCn1c(CCNC(=O)c2ccc(OC)cc2)nnc1SCc1ccc(Cl)cc1Cl
CCC(Oc1ccccc1)C(=O)NC1CCSC1=O (stereo not drawn)
CC1=C(C)C(OCCCl)N(c2cc(O)c(Cl)cc2F)C1=O (stereo not drawn)
O=C(C[n+]1ccccc1)N/N=C/c1ccc(O)cc1
CC(C)Cc1ccc([C@H](C)C(=O)O)cc1
Cc1ccc(CNC(=O)C2CCN(S(=O)(=O)c3c(C)noc3/C=C/c3ccco3)CC2)cc1
C[C@@H]1CN([C@@H](C)CO)C(=O)c2cc(NC(=O)Nc3ccccc3)ccc2O[C@H]1CN(C)C(=O)Nc1cccc2ccccc12
O=C(NN1C(=O)C2C3C=CC(C4CC34)C2C1=O)c1cccc(Cl)c1 (stereo not drawn)
Nc1ccn(C2CCCO2)c(=O)n1 (stereo not drawn)
NC(=O)c1ncn([C@@H]2O[C@H](CO)[C@@H](O)[C@H]2O)n1
Nc1ccc(CCNc2ncnc3c2ncn3[C@@H]2O[C@H](CO)[C@@H](O)[C@H]2O)cc1
CCOc1ccccc1/C=C/c1onc(C)c1S(=O)(=O)N1CCC(C(=O)N(CC)CC)CC1
CCCC(=O)NCCCc1nc2ccccc2n1C
COc1nc(Nc2nc3ccccc3c(=O)[nH]2)nc2ccc(C)cc12
COc1c(S(=O)(=O)N2CCN(c3ccc(F)cc3)CC2)ccc(Cl)c1Cl
O=C(CCCOc1ccccc1)N1CCN(c2ccccc2)CC1
Cc1cccc(NC(=O)Nc2c(C)n(C)n(-c3ccccc3)c2=O)c1C
Cc1ccc(NC(=S)Nc2cccc(S(=O)(=O)Nc3c(C)n(C)n(-c4ccccc4)c3=O)c2)cc1
C/C(=N\NS(=O)(=O)c1ccc([N+](=O)[O-])cc1)c1cccs1
O=C(CCNc1cccc(F)c1)c1cc2ccccc2o1
Cc1ccccc1CC(=O)NCc1cccnc1
COc1ccc(-c2ccc3c(c2)S(=O)(=O)c2cccc(C(=O)NCc4cc(C)oc4C(F)(F)F)c2C3=O)cc1OC
Cc1ccc(N2CCCCn3c2nc2c3c(=O)n(CC(=O)O)c(=O)n2C)cc1
